uPA generation: inhibitors of cell surface uPA generation. 330,000 compounds, 0.31% hits. Potency, µM (titrated, usually from 38.3 µM), inactives show at the highest dose activity change, negative = inhibition, hits mostly inhibitors. cell surface uPA generation assay, qHTS; active = well fitted inhibition curve with a large enough effect; inconclusive = small, poorly fitted or top-dose-only effect; inactive = no such curve, though single readings can be large or run the other way; tested in mouse RAW 264.7 cells; note: potency is the fitted concentration of half-maximal effect; % is set by controls: 0 for no effect and ±100 for the full control effect; nearly all actives have a fitted effect of over 55% in size
RORgamma inh: inhibitors of mouse ROR gamma transcriptional activity; P51450; Drosophila S2 Gal4-RORgamma UAS-luciferase reporter, 20 h; Potency, µM (top dose mostly 53.6 µM), for inactives: at the top dose activity change, negative = inhibition, actives largely listed as inhibitors; 310,000 compounds, 5.4% hits; AID 2551; note: potency is the fitted concentration of half-maximal effect; % is set by controls: 0 for no effect and ±100 for the full control effect; nearly all actives have a fitted effect of over 60% in size
Target sequence (P51450 whole entry, looked up, the tested form may be a part): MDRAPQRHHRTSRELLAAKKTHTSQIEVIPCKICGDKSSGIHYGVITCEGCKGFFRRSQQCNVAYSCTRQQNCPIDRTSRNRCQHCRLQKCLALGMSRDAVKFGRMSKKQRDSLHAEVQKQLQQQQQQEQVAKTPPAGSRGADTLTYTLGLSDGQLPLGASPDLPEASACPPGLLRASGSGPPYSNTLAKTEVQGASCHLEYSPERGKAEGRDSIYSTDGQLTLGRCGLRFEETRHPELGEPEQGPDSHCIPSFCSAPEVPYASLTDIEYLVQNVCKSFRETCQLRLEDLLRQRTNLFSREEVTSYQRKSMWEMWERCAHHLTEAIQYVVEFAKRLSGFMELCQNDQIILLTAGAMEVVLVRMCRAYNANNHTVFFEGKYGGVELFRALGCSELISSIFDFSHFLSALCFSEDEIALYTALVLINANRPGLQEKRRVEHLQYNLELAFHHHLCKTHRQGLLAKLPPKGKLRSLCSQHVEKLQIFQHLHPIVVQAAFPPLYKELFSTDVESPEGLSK
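In this cell-based reporter format, copper sulfate (700 uM final) drives Gal4–ROR gamma fusion expression from a metallothionein promoter in Drosophila Schneider cells; compounds preincubated 1 hr, reporter read after 20 hr at ambient temperature.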
TRPV1 agonist: agonists of human vanilloid receptor 1 (TRPV1); Q8NER1; TRPV1-expressing cells, Fluo-8 calcium influx, agonist mode; 320,000 compounds, 0.19% hits; AID 540275; activation, % at 8.33 µM; in the data active = activation above about 80%; inconclusive = between about 30% and that limit; note: 0% is about no effect
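Fluo-8 calcium influx in TRPV1-expressing cells, kinetic read (ex 480/em 520 nm). Compound added and read 3 min for agonist activity, followed by capsaicin at EC20 final and 2 min further read for enhancement.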
TRPV1 potentiator: enhances activation of the human vanilloid receptor TRPV1. TRPV1-expressing cells, Fluo-8 calcium influx, capsaicin EC20 potentiation. potentiation, % at 8.33 µM. 320,000 compounds, 0.02% hits. AID 540277; in the data active = potentiation above about 80%; inconclusive = between about 30% and that limit; note: 0% is about no effect
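Cells expressing TRPV1 were dye-loaded with Fluo-8 and read kinetically: 10 s baseline, 3 min after compound (agonist portion), then 2 min after EC20 capsaicin (allosteric enhancer portion). Calcium-bound dye fluorescence at 480/520 nm.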
VP16 counter: Gal4-VP16 reporter inhibition counter-screen. AID 2546. 310,000 compounds, 3.5% hits. Potency, µM (doses to about 53.6 µM), inactives show top-dose activity, negative = inhibition, usual class: inhibitors. Drosophila S2 Gal4-VP16 UAS-luciferase, luminescence, 20 h;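 note: Gal4-VP16 expression switched on by copper sulfate through the metallothionein promoter; potency is the fitted concentration of half-maximal effect; % is set by controls: 0 for no effect and ±100 for the full control effect; nearly all actives have a fitted effect of over 50% in size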
* marks the source's active call; other numbers are inactive results; ? = inconclusive; . = not tested or not shown; [ ] = another dose, or the depositor's remark. A selection: hits, their analogues and other compounds. The true share with any hit is near 5.8%. Unless noted, calls come from the whole dose curve; as a rule, active = well fitted curve in the direction sought with a large enough effect; inconclusive = small, poorly fitted or top-dose-only effect, or another doubt; inactive = no such curve, though single readings can be large; an effect the other way counts as inactive or inconclusive.

SMILES	uPA generation	RORgamma inh	TRPV1 agonist	TRPV1 potentiator	VP16 counter
Nc1ccccc1C(=O)NCCN1CCNC1=O	6%	6%	0	-6	0%
CCCCn1c(CCCNC(=O)c2ccco2)nc2ccccc21	2%	14%	16	11	-3%
c1csc(CNc2nc(-c3ccc4c(c3)OCO4)nc3ccccc23)c1	.	-16%	.	.	?
c1ccc(C(CN2CCOCC2)c2ccccc2)cc1	.	-3%	0	3	5%
Cc1ccccc1Nc1ncnc2c1cnn2-c1ccccc1	?	?	-4	9	16µM*
S=c1nc(NCc2ccc3c(c2)OCO3)c2ccccc2[nH]1	-6%	13µM*	3	3	?
Cc1cc(N2CCN(c3nc4ccccc4s3)CC2)n2ncnc2n1	.	?	5	-1	11µM*
CCS(=O)(=O)N1Cc2ccccc2CC1C(=O)Nc1nc2ccccc2[nH]1 (stereo unspecified)	1%	?	-2	10	-26%
CC(C)NC(=O)NNC(=O)Cn1nnc(-c2cccc(Cl)c2Cl)n1	6%	32µM*	-3	3	-30%
CC(C)Oc1ccccc1C1CC(=O)Nc2cc3c(cc21)OCO3 (stereo unspecified)	-19%	?	?	-8	13µM*
Cc1ccccc1C(=O)NC(=S)Nc1ccc(S(=O)(=O)N2CCOCC2)cc1	-10%	20µM*	19	-15	18µM*
Cc1nc(-c2coc3cc(O)c(C)cc3c2=O)cs1	-15%	-42%	5	1	?
Cc1cc(/C=C\c2ccccc2)nc2ccccc12	?	11µM*	13	2	-7%
Cc1cc(C)c(S(=O)(=O)N2CCCCC2)c(C)c1N(C)S(=O)(=O)c1ccc(Cl)cc1	-6%	27%	10	?	-4%
CC(C)C[C@H](NC(=O)c1nc[nH]c1C(=O)N[C@@H](CCCCN)C(=O)OC(C)(C)C)C(=O)OC(C)(C)C	8%	.	.	.	.
Cc1cc2c(NCCc3ccccc3)ncnc2s1	-11%	.	?	-5	.
Cc1ccccc1/C=N/n1c(-c2ccccn2)n[nH]c1=S	-2%	?	4	9	-18%
O=C(NCCCN1CCCC1=O)[C@H](CSCc1ccccc1)N1Cc2ccccc2C1=O	-8%	32%	-1	5	-2%
CCOC(=O)C1CCN(C(=O)c2cc(C)n(C(C)(C)C)n2)CC1	1%	3%	2	-2	6%
CCc1ccc(NC(=S)N2CCC(NC(=O)c3ccccc3)CC2)cc1	-3%	0%	5	0	0%
COc1cc(-c2nc3ccccn3c2/N=C/c2ccccc2)ccc1O	-9%	13µM*	11	-1	-5%
CCOC(=O)/C(O)=C/c1ncc(C(F)(F)F)cc1Cl	-4%	8.9µM*	10	-7	10µM*
CCCOC(=O)Nc1ccc(N2CCCCC2)cc1	-10%	11µM*	-1	4	?
Cc1cc(Cl)ccc1NC(=S)Nc1ccccn1	15%	1µM*	-2	-8	1.3µM*
COc1ccccc1OCC(=O)N/N=C/c1c(O)ccc2ccccc12	.	2.8µM*	-5	27	2.5µM*
SMILES	uPA generation	RORgamma inh	TRPV1 agonist	TRPV1 potentiator	VP16 counter
CCOc1cc(C2C(C#N)=C(N)SC(N)=C2C#N)ccc1OCCN1CCOCC1	5%	?	3	-10	1%
O=C1[C@@H]2[C@H]3[C@H](O)[C@H](O)C/C(=N/OCc4ccccc4)[C@@H]3CC[C@H]2C(=O)N1c1ccc(F)cc1F	.	14%[10 µM]	.	.	1%[10 µM]
CCOC(=O)C1CCN(C(=S)Nc2cc(C)ccc2C)CC1	1%	18µM*	0	4	?
COc1cc2c(cc1OC)CN(c1ccc([N+](=O)[O-])cc1Cl)CC2	-6%	?	-1	-3	18µM*
COc1cccc(/C=C/C(=O)Nc2cccc(C(C)=O)c2)c1OC	?	1.4µM*	90*	-16	?
O=C(c1ccccc1)N1CCc2ccccc21	-2%	-7%	-5	2	?
CCNC(=S)N/N=C/c1ccc(OCCOc2ccccc2C)cc1	.	4.5µM*	1	0	10µM*
CN1/C(=C\C(=O)Nc2ccc(Br)cc2)C(C)(C)c2ccccc21	12%	8%	1	-12	-18%
O=C(O)c1cc2ccccc2c(Cc2cc3ccccc3c(C(=O)O)c2O)c1O (tested in a mixture with another compound)	.	-8%[16.9 µM]	.	.	-14%[17 µM]
CN(c1ccccc1)c1ccc(/C=N/N2CCOCC2)cc1	-3%	30%	?	-22	-4%
CCN(Cc1ccc(N(C)C)cc1)C(C)C(=O)Nc1ccc(S(=O)(=O)N2CCCC2)cc1 (stereo unspecified)	13%	.	-1	13	.
CC(C)NC(=S)NC(=O)/C=C/c1cccc2ccccc12	-5%	1.4µM*	1	3	4.5µM*
CCOC(=O)c1ccc(NC(=O)CN2C(=O)NC3(CCCCCCC3)C2=O)cc1	?	.	0	16	.
O=C(Nc1ccc(Cl)c(Cl)c1)Nc1ccc(Br)cc1F	-8%	?	6	-13	13µM*
CC(C)C(=O)N(Nc1nc2ccccc2s1)C(=O)C(C)C	-4%	3%	-3	3	-15%
CCC(=O)NNc1nc2c(C)cccc2s1	8%	11µM*	0	22	?
O=C(N/N=C/c1cccs1)c1[nH]ncc1Br	-21%	-15%	3	-2	-10%
CCOc1ccc2c(c1)C(N(CCN1CCOCC1)C(=S)Nc1ccccc1OC)CC(C)(C)O2 (stereo unspecified)	7%	16µM*	2	26	?
Cc1cc(C(=O)N/N=C/c2cc(Br)cc(Br)c2OC(=O)c2ccccc2)n[nH]1	.	-28%[10 µM]	-4	10	-102%
O=C(Nc1ncc(Br)s1)C(Cc1ccccc1)n1cccc1 (stereo unspecified)	-4%	13µM*	17	18	?
O=C(Nc1ccc(C2SCCS2)cc1)c1ccccc1	-6%	-30%	86*	-6	-6%
O=[N+]([O-])c1ccc2c(c1)[nH]c(=S)n2-c1ccccc1	.	5µM*	-2	16	-7%
O=C(NC(=S)N1CCN(CCO)CC1)C12CC3CC(CC(C3)C1)C2	0%	5%	3	-15	-4%
COc1ccc(C2/C=C\CN(C(=O)C3CC3)C(C)C(=O)N2Cc2ccc(F)cc2)cc1 (stereo unspecified)	.	41%	.	.	10%
COCCn1c(COc2ccc(C)cc2)nc2ccccc21	-7%	11µM*	?	-19	-16%
COc1cc(-c2nnc(CSc3nc4ccccc4s3)o2)cc(OC)c1OC	.	3%	?	-17	-4%

Assay outcomes: PubChem, National Center for Advancing Translational Sciences (NCATS)
